Screening results (PubChem)
A selection: hits, their analogues and other compounds. The true share with any hit is near 2.1%.
CendR NRP1 mod: modulators of CendR peptide binding to human neuropilin-1; inhibition, % at 25 µM; O14786; AID 602438; 360,000 tested, 0.85% active; FAM-RPARPAR peptide binding to NRP-1, fluorescence polarization;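 active = inhibition or corrected inhibition above about 18%, plus a signal ratio from 0.5 to 1.5, limit read from the data, passing the limit was not always enough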
Target sequence (O14786 whole entry, looked up): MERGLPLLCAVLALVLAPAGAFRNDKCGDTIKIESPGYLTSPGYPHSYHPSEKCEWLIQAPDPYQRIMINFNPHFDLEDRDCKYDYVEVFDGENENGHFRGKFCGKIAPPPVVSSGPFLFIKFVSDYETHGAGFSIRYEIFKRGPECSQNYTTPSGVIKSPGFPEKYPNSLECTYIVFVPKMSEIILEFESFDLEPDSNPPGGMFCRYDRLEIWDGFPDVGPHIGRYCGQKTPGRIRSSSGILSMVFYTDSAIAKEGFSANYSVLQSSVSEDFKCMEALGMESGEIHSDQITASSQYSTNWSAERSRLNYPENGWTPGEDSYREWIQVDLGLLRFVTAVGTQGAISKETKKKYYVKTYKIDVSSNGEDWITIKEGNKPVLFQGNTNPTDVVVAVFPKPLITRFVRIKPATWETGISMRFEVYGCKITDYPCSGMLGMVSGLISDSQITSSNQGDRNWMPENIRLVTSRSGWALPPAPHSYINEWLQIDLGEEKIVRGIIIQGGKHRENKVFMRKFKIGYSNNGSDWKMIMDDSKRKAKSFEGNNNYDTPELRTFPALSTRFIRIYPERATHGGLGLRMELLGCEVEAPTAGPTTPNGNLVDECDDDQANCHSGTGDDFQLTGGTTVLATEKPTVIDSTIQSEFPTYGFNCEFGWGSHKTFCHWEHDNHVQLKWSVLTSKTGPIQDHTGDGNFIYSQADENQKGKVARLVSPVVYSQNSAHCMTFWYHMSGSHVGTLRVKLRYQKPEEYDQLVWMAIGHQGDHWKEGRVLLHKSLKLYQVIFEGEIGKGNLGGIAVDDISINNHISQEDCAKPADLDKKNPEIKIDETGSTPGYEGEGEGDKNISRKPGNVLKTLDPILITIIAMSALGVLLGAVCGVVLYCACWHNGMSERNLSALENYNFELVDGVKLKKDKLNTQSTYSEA
PABP polyA inh: PABP-poly(A) binding inhibition; AID 2014; 290,000 tested, 1% active; PABP-poly(A) RNA binding, fluorescence polarization; inhibition, % at 35 µM;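 note: calls also rest on retests at 20 µM and on dose response follow-up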
eIF4H inh: inhibitors of RNA binding by human eIF4H; eIF4H fluorescence polarization binding assay; inhibition, % at 35 µM; 290,000 tested, 0.94% active; AID 2012;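 note: calls also rest on retests at 20 µM and on dose response follow-up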
MLLE-PAM2 inh: blocks PAM2 peptide binding to the PABP1 MLLE domain; P11940; GST-MLLE / FITC-PAM2 fluorescence polarization; inhibition, % at 20 µM; 360,000 tested, 0.36% active; AID 588489; in the data active = inhibition above about 35%, passing the limit was not always enough
Of the large screens only hits and unclear results are named; the others gave an inactive call. Unless noted, the rule behind the calls is not given here.

CCCCNC(=S)N=Nc1c(O)[nH]c2ccccc12	none
Cc1ccc(S(=O)(=O)Cc2ccc(C(=O)O)o2)cc1	PABP polyA inh 58, eIF4H inh 86
COc1ccc(C(=O)Nc2ccc(N3CCN(C(C)=O)CC3)cc2)cc1[N+](=O)[O-]	PABP polyA inh 62, eIF4H inh active (no result: CendR NRP1 mod, MLLE-PAM2 inh)
O=C(Cc1ccc(S(=O)(=O)N2CCOCC2)s1)Nc1nc2c(s1)CCCC2	PABP polyA inh 42, eIF4H inh 60
CN(C)S(=O)(=O)c1cccc(NC(=S)N/N=C/c2ccc(O)c(O)c2O)c1	PABP polyA inh 35, eIF4H inh 57
O=C(COC(=O)C1CCN(S(=O)(=O)c2ccc(Cl)c(C(F)(F)F)c2)CC1)NCC1CCCO1 (stereo unspecified)	none (no result: PABP polyA inh, eIF4H inh)
O=C(COc1ccccc1)N/N=C/c1ccc([N+](=O)[O-])o1	PABP polyA inh 68.8, eIF4H inh 51.0
O=C(N/N=C/c1ccc([N+](=O)[O-])o1)C(=O)Nc1ccc(C(=O)O)cc1	PABP polyA inh 61.9, eIF4H inh 83.2
COC(=O)C1=C(C)N(Cc2ccccc2)C(=NCc2ccc(OC)cc2)N[C@H]1c1cccc(F)c1	PABP polyA inh 58
COc1cc(/C=N/NC(=O)C(=O)NCc2ccco2)cc(Cl)c1O	PABP polyA inh 3.8, eIF4H inh inconclusive
CCc1c(OC(C)=O)c2ccccc2n(C)c1=O	none
Cn1cccc1CC(=O)NNC(=S)Nc1ccc(Cl)cc1Cl	PABP polyA inh active, eIF4H inh 58
COC1=C(NCc2ccc3c(c2)OCO3)C(=O)C(OC)=C(NCc2ccc3c(c2)OCO3)C1=O	none (no result: PABP polyA inh, eIF4H inh)
C=CCn1c(SCC(=O)O)nc2sc(CC)cc2c1=O	CendR NRP1 mod 26
CC(C)(C)OC(=O)NCCCC[C@H](NC(=O)c1[nH]cnc1C(=O)Nc1ccccc1)C(=O)OC(C)(C)C	CendR NRP1 mod 21
CCOC1=C2[C@@H](CN(S(=O)(=O)c3ccccc3C)[C@H]2c2ccc(Cl)cc2)[C@H]2C(=O)N(C3CCCCC3)C(=O)[C@H]2C1	none (no result: PABP polyA inh, eIF4H inh, MLLE-PAM2 inh)
CC(=O)C1CCCN(C(=O)c2ccc3nc(Cc4cccc(Cl)c4)oc3c2)C1 (stereo unspecified)	none
O=C(CSc1ccc2c(c1)OCCO2)NCCc1ccc(Cl)cc1Cl	MLLE-PAM2 inh 40
O=c1c2ccccc2nc2n1CCC2	none
CCOc1ccc(CN(C)C(=O)c2ccc(NC(=O)CC3SC(N4CCCC4)=NC3=O)cc2)cc1 (stereo unspecified)	none
Cc1[nH]c2ccccc2c1CCO	none
COC(=O)C1=C(C)N(Cc2ccccc2)C(=NCc2cccc(Cl)c2)N[C@H]1c1cccc(F)c1	none (no result: PABP polyA inh, eIF4H inh)
CC(C)NC(=O)c1ccc(CN2CCC(Cc3ccccc3)CC2)cc1	none
Cc1ccc(SCC(=O)OCC(=O)N(C)C2CCS(=O)(=O)C2)cc1C (stereo unspecified)	CendR NRP1 mod 51 (no result: PABP polyA inh, eIF4H inh)
COc1cc2c(C#N)c(N3CCc4ccccc4C3)nc(N)c2c(N)n1	PABP polyA inh 116, eIF4H inh 122
COc1ccc(S(=O)(=O)N(C)CC(=O)N2CCCCC2)cc1Cl	CendR NRP1 mod 27
CC1(C(=O)NS(=O)(=O)c2cccc(F)c2)CCN1C(=O)Cc1cccc2ccccc12 (stereo unspecified)	none (no result: PABP polyA inh, eIF4H inh)
Cc1cc(OCc2cc(C(=O)NCCN3CCCCC3CO)no2)cc(C)c1Cl (stereo unspecified)	none
CCn1c2ccccc2c2cc(NC(=O)c3coc(=O)c(Br)c3)ccc21	eIF4H inh 105.1
Cc1ccccc1NC(=O)CN1C(=O)S/C(=C\c2ccc(-c3cccc(C(=O)O)c3C)o2)C1=O	none
O=C(Nc1ccc2c(c1)OCCO2)C1C(=O)Nc2ccccc2C(=O)N1C1CCCCC1 (stereo unspecified)	CendR NRP1 mod 21 (no result: PABP polyA inh, eIF4H inh, MLLE-PAM2 inh)
CCOC(=O)C1CCN(C(=O)C2CCN(C(=O)c3ccc([N+](=O)[O-])cc3)CC2)CC1	CendR NRP1 mod 23.7
COc1ccc(NC(=S)Nn2cnnc2)c(OC)c1	CendR NRP1 mod 44
C[C@@H]1CN([C@@H](C)CO)C(=O)CCCn2nncc2CO[C@H]1CN(C)Cc1ccccc1	none (no result: PABP polyA inh, eIF4H inh)
CC1CCN(c2ccc(NC(=S)NC(=O)c3ccc(-c4cccc([N+](=O)[O-])c4)o3)cc2)CC1	MLLE-PAM2 inh 40
CCc1ccc(C(N)=S)cc1	PABP polyA inh inconclusive, MLLE-PAM2 inh 41
N#Cc1c(Nc2ccccc2)sc(C(=O)c2ccccc2)c1N	none
CC(=O)NC(c1cccc(F)c1)c1nc(-c2cccc(C(F)(F)F)c2)cs1 (stereo unspecified)	CendR NRP1 mod 25.3 (no result: PABP polyA inh, eIF4H inh)
COc1cccc(C(c2nnnn2C(C)(C)C)N2CCN(C/C=C/c3ccccc3)CC2)c1OC (stereo unspecified)	none (no result: PABP polyA inh, eIF4H inh)
COc1ccc(CNC(=O)c2ccc3nc(C)c(N(C)Cc4ccc(NC(C)=O)cc4)n3c2)cc1	none (no result: PABP polyA inh, eIF4H inh)
Fc1cccc(Cl)c1CSc1nnc(CNc2ccccc2)o1	none
CN(CCc1ccccc1)C(=O)c1cccc(NC(=O)Cc2cccc(NC(=O)C3CCCN(C(=O)c4ccccc4)C3)c2)c1 (stereo unspecified)	none (no result: PABP polyA inh, eIF4H inh)
COc1cc(C(=O)Nc2ccccc2C2COC(=O)C2=N)cc(OC)c1OC (stereo unspecified)	none
COc1ccccc1Cc1c(C2CCCCC2)nc2ccc(Br)cn12	none (no result: PABP polyA inh, eIF4H inh)
CCCNC(=O)c1ccc2c(=O)c(O)c(-c3ccc(F)cc3)[nH]c2c1	none
CCN(CC(=O)NCc1cccs1)C(=O)c1ccc(S(=O)(=O)N(C)c2ccccc2)cc1	CendR NRP1 mod 21 (no result: PABP polyA inh, eIF4H inh)
O=C(CCn1nc(-c2ccc(Cl)cc2)c2ccccc2c1=O)NN1CCOCC1	none
COc1cccc(OCc2nn3c(=O)c(-c4ccccc4)nnc3s2)c1	none
COc1ccc2c(c1)c(=O)oc1c(C)c(OC(C)C(=O)N[C@@H](Cc3c[nH]c4ccc(O)cc34)C(=O)O)ccc12 (stereo partly specified)	PABP polyA inh 53.0, eIF4H inh 81.9
COCCN1CCc2[nH]c(=S)[nH]c(=O)c2C1	none
Cc1ccc(NC(=O)CN(C)C(=O)CNC(=O)c2sc3ccccc3c2Cl)cc1	none (no result: PABP polyA inh, eIF4H inh)
Cc1cc(C)n2nc(SCc3cc(=O)oc4cc(O)ccc34)nc2n1	PABP polyA inh 46, eIF4H inh inconclusive (no result: CendR NRP1 mod, MLLE-PAM2 inh)
CC(C)c1onc(C(=O)N(C)C2CCCCC2)c1[N+](=O)[O-]	none
Cc1cc(=O)oc2cc(OC(C)C(=O)NC3CCN(Cc4ccccc4)CC3)ccc12 (stereo unspecified)	none
COc1cc2c(C#N)c(N3CCOCC3)nc(N)c2c(N)n1	none
O=C(NC(c1ccc(F)cc1)c1ccc2ccccc2n1)C1CCN(CCOc2ccc(Cl)cc2)CC1 (stereo unspecified)	none (no result: PABP polyA inh, eIF4H inh)
CCCCN1CCc2[nH]c(=S)[nH]c(=O)c2C1	MLLE-PAM2 inh 49
O=C(O)c1ccc2c(c1)C1C=CCC1C(c1ccncc1)N2 (stereo unspecified)	PABP polyA inh 82.6, eIF4H inh 97.0
O=C1CC(c2ccco2)Sc2nc3ccccc3n21 (stereo unspecified)	PABP polyA inh 63, eIF4H inh 89
CCN(CC)c1ccc2cc(C(=O)Nc3ccc(-n4cnnn4)c(OC)c3)c(=O)oc2c1	PABP polyA inh 78, eIF4H inh 76 (no result: CendR NRP1 mod, MLLE-PAM2 inh)
N#Cc1ccc(CSc2nnc(-c3ccncc3)o2)cc1	none
CN1CCN(c2ccccc2NC(=O)c2ccc(-c3cccc([N+](=O)[O-])c3)o2)CC1	CendR NRP1 mod 45
N#Cc1c(-c2ccco2)cc(-c2ccccc2)[nH]c1=O	PABP polyA inh 101, eIF4H inh inconclusive
CCN(CC(=O)Nc1c(C(=O)OC)[nH]c2ccccc12)c1ccc2c(c1)OCO2	none
CC(=O)Nc1ccc(C(=O)CSc2ncn(-c3ccccc3)n2)cc1	MLLE-PAM2 inh 41
